Assay [1] deals with T1, Ephrin type-A receptor 3 (Homo sapiens) (UniProt P29320).
T1 sequence (whole entry): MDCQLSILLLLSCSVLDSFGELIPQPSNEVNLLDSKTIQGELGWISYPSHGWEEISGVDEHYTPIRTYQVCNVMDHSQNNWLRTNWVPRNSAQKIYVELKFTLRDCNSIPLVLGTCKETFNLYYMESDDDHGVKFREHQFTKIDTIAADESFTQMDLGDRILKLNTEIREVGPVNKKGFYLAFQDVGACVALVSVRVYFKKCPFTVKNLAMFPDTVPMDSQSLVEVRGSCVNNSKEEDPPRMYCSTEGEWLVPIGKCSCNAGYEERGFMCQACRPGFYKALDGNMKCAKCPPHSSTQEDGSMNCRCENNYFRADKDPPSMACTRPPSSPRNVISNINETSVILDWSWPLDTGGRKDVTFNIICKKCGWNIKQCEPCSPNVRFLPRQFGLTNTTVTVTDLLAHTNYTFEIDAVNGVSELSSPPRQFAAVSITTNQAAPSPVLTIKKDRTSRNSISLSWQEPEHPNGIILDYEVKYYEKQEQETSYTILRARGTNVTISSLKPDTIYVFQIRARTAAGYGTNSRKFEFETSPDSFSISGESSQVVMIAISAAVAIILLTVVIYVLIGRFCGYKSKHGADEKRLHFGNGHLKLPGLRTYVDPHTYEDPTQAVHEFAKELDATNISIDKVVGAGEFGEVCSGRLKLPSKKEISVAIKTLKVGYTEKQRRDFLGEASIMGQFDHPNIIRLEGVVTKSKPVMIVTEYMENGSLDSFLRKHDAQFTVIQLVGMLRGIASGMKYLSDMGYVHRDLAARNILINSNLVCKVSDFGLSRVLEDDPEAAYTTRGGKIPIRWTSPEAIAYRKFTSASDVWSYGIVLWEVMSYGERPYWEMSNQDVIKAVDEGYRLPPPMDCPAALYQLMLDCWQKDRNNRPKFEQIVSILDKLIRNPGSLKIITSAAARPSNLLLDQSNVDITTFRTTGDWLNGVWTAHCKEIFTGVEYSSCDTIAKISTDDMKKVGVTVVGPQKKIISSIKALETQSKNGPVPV
Particulars: at 10 µM.

The target of assay [2] is Ephrin type-A receptor 4 (Homo sapiens) (UniProt P54764). Particulars: at 1 µM.
Sequence of Ephrin type-A receptor 4 (Homo sapiens) (P54764 whole entry): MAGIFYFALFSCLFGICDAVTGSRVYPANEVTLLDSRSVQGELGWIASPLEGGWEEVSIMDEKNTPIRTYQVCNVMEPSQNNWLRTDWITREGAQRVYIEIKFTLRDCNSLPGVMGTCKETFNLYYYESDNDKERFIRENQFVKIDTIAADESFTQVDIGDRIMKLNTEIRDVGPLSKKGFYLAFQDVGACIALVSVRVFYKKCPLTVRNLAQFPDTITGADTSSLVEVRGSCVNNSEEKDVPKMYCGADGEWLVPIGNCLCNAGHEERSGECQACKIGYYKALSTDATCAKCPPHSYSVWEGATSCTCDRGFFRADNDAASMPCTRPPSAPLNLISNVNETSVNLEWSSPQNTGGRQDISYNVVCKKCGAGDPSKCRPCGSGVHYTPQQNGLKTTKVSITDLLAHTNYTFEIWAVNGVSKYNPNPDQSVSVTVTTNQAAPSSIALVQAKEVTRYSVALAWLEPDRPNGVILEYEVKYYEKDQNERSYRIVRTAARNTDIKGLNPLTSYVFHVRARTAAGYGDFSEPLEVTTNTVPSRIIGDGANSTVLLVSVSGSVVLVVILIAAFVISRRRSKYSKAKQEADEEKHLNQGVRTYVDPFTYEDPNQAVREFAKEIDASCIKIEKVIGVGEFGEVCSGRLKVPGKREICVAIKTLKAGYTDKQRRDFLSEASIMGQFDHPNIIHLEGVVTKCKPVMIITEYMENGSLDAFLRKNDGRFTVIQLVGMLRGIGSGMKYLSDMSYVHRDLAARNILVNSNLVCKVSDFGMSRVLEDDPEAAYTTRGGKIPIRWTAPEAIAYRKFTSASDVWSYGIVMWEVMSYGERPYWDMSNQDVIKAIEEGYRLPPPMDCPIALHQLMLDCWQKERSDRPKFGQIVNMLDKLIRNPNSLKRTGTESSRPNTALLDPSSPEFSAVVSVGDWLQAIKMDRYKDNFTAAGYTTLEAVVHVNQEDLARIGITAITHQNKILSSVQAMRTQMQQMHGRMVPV
Assay [3] has the same target. The note with it: at 10 µM.
The target in assay [4] is Ephrin type-A receptor 5 (Homo sapiens) (UniProt P54756). The note with it: at 1 µM.
Sequence of Ephrin type-A receptor 5 (Homo sapiens) (P54756 whole entry): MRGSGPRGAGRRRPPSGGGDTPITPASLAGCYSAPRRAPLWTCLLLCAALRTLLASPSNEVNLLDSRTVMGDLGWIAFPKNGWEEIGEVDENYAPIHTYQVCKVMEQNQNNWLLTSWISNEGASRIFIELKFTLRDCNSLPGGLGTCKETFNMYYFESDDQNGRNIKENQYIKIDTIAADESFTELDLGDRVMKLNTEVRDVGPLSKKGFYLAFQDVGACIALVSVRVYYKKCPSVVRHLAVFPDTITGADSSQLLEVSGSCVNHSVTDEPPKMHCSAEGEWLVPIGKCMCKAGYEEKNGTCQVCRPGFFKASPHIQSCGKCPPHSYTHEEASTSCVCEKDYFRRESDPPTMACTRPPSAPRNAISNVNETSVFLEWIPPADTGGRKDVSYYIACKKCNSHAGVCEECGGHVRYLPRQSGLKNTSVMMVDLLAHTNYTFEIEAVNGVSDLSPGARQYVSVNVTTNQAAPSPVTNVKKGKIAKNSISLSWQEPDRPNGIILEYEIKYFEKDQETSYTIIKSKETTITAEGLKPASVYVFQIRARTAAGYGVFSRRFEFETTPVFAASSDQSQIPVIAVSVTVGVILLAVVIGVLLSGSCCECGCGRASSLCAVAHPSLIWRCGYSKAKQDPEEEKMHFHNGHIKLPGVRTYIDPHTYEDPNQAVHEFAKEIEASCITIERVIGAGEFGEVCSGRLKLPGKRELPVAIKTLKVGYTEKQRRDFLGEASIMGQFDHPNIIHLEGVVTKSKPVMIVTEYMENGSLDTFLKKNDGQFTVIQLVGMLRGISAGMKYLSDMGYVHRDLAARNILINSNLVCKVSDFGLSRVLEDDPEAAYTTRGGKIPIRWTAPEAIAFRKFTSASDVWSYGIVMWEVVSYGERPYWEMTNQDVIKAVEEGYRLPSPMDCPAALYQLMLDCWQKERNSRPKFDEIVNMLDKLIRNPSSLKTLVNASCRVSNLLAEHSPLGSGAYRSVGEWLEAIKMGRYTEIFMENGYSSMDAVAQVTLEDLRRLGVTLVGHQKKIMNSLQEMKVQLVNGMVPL
The target is the same in assay [5]. Particulars: at 10 µM.
For assay [6], the target named is Ephrin type-A receptor 7 (Homo sapiens) (UniProt Q15375). The note with it: at 1 µM.
Sequence of Ephrin type-A receptor 7 (Homo sapiens) (Q15375 28-998 limits assumed): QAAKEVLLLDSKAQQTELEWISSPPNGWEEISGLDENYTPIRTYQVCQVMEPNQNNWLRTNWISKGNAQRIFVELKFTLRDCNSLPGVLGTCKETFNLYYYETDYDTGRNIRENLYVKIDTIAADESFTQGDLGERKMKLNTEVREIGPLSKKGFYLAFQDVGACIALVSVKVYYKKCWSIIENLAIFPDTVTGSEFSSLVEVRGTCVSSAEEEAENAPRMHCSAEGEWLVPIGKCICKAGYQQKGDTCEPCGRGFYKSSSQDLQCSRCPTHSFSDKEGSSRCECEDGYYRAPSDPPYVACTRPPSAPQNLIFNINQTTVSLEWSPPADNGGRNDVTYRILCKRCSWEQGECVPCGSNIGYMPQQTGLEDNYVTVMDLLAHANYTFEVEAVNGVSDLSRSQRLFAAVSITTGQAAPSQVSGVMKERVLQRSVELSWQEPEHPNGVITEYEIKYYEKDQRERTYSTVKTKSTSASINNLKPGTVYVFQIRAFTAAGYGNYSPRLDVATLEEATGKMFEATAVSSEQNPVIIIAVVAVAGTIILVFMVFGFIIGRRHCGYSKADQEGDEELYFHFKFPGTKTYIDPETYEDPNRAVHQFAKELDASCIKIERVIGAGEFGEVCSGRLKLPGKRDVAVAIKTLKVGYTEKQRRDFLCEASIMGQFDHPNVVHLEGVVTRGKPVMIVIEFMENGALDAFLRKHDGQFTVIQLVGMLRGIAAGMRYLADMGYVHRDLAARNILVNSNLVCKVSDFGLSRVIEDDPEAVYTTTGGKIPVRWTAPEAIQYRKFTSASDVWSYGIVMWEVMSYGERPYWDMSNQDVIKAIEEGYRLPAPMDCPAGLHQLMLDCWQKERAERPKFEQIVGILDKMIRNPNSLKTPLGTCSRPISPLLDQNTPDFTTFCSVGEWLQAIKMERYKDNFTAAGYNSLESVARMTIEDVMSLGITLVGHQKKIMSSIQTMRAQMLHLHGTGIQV
For assay [7] the target is unchanged. The note with it: at 10 µM.
Assay [8] concerns the target T2, Ephrin type-A receptor 8 (Homo sapiens) (UniProt P29322).
T2 sequence (whole entry): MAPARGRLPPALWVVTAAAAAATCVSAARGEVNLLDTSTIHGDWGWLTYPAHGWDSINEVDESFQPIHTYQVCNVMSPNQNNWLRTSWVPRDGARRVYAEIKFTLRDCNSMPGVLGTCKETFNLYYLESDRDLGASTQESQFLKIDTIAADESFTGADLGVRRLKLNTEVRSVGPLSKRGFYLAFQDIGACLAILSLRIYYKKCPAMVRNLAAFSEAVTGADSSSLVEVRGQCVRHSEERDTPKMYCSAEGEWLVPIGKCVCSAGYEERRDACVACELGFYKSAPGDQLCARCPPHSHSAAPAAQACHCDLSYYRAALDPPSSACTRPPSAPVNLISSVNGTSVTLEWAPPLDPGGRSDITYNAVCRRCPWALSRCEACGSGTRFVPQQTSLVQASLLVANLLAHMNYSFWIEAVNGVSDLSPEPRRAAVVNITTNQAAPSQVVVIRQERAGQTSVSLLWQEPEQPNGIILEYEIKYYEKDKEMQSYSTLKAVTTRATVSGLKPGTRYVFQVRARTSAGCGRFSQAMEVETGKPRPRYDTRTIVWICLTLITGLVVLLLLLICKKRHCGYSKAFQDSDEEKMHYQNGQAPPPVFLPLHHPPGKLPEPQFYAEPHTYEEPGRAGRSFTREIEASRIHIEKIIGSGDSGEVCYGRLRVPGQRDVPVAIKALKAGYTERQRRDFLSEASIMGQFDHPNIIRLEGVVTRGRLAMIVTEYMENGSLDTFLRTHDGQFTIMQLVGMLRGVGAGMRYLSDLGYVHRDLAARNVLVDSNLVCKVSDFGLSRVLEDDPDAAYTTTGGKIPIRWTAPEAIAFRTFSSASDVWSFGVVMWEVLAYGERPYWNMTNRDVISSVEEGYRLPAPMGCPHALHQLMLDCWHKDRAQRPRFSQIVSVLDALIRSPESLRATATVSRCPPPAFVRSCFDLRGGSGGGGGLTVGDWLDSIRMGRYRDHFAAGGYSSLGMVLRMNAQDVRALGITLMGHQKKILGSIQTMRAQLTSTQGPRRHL
The note with it: at 1 µM.

Assay [9] deals with T2, Ephrin type-A receptor 8 (Homo sapiens). Particulars: at 10 µM.
In assay [10] the target is T3, Ephrin type-B receptor 1 (Homo sapiens) (UniProt P54762).
T3 sequence (whole entry): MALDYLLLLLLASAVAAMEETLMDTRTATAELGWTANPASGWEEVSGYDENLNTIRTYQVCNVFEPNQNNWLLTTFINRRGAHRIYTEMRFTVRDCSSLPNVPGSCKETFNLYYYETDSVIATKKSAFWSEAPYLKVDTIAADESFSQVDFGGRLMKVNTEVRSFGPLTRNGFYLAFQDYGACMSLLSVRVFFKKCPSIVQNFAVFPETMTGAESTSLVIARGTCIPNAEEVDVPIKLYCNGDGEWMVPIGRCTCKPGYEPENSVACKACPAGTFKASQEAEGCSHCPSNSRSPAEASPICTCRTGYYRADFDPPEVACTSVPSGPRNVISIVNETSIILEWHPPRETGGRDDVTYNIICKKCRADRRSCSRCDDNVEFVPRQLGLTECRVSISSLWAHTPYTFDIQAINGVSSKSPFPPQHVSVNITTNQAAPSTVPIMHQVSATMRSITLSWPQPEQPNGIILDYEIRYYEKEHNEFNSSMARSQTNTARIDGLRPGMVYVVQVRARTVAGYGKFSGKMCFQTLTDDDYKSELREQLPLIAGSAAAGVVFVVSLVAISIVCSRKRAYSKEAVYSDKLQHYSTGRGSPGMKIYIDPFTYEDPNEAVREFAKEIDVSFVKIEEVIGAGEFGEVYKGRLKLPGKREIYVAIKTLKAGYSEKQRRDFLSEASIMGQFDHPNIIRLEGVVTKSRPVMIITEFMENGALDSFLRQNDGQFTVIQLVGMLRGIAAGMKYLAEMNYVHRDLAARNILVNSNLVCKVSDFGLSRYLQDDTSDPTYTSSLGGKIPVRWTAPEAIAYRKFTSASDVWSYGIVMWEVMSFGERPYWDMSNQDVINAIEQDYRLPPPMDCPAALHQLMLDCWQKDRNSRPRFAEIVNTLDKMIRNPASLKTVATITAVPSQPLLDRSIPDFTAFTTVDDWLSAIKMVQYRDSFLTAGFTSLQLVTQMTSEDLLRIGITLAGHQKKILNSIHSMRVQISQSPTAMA
The note with it: at 1 µM.

The target in assay [11] is T3, Ephrin type-B receptor 1 (Homo sapiens). The note with it: at 10 µM.
Assay [12] addresses T4, Ephrin type-B receptor 2 (Homo sapiens) (UniProt P29323).
T4 sequence (whole entry): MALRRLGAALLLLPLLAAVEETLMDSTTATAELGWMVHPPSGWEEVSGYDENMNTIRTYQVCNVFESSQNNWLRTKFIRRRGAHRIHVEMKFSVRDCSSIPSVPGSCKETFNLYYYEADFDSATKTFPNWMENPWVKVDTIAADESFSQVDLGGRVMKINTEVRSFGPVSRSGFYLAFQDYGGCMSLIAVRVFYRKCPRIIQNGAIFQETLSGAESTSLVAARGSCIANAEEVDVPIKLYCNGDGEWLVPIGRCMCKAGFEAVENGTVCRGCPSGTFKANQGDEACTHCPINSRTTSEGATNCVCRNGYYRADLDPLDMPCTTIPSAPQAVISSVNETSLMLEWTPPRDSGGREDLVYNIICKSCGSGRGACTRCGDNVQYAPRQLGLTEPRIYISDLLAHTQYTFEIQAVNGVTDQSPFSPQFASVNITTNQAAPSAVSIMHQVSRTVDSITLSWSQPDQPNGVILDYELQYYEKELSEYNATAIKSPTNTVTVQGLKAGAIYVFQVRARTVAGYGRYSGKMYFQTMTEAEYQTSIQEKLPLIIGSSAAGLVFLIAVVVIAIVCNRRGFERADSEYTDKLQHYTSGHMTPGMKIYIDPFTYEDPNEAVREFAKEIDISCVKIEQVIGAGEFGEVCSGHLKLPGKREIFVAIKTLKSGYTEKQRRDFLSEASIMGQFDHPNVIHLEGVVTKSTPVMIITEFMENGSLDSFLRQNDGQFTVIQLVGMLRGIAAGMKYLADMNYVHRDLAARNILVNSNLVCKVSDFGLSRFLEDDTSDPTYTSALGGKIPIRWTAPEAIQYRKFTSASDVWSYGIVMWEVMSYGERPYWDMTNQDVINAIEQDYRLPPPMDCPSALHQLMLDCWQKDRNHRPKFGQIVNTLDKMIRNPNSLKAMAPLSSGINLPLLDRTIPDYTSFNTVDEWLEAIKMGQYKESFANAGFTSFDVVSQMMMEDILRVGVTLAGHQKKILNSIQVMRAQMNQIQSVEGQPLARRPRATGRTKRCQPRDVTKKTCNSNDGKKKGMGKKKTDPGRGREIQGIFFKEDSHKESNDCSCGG
The note with it: at 1 µM.

For assay [13], the target named is T4, Ephrin type-B receptor 2 (Homo sapiens). Particulars: at 10 µM.
The target of assay [14] is T5, Ephrin type-B receptor 3 (Homo sapiens) (UniProt P54753).
T5 sequence (whole entry): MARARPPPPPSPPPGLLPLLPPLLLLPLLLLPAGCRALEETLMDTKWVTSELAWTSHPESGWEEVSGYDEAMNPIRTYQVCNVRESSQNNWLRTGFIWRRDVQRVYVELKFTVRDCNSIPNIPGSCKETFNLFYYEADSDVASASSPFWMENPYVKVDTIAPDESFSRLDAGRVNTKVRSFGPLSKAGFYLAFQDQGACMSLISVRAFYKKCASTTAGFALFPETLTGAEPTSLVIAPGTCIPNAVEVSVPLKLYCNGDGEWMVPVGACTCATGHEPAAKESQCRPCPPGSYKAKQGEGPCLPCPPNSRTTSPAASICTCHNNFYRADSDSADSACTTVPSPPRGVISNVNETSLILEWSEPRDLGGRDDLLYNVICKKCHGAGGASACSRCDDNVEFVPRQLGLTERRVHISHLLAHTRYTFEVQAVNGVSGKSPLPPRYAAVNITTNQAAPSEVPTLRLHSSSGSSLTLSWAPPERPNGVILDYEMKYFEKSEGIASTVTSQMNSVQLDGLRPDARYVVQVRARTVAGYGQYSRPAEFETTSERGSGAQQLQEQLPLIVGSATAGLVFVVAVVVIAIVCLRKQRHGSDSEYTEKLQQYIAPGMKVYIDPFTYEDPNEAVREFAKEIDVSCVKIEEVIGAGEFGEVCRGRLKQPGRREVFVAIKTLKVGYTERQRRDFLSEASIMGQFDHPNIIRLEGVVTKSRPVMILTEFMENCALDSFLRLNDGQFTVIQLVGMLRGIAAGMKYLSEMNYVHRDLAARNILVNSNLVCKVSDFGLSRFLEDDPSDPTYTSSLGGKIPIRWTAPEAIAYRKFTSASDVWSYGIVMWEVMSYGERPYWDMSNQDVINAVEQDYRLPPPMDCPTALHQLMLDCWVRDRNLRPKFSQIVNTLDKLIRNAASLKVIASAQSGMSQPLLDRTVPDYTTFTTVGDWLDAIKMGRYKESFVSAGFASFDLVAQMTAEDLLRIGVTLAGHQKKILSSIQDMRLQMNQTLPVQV
Particulars: at 10 µM.

Assay [15] concerns the target T6, Ephrin type-B receptor 4 (Homo sapiens) (UniProt P54760).
T6 sequence (whole entry): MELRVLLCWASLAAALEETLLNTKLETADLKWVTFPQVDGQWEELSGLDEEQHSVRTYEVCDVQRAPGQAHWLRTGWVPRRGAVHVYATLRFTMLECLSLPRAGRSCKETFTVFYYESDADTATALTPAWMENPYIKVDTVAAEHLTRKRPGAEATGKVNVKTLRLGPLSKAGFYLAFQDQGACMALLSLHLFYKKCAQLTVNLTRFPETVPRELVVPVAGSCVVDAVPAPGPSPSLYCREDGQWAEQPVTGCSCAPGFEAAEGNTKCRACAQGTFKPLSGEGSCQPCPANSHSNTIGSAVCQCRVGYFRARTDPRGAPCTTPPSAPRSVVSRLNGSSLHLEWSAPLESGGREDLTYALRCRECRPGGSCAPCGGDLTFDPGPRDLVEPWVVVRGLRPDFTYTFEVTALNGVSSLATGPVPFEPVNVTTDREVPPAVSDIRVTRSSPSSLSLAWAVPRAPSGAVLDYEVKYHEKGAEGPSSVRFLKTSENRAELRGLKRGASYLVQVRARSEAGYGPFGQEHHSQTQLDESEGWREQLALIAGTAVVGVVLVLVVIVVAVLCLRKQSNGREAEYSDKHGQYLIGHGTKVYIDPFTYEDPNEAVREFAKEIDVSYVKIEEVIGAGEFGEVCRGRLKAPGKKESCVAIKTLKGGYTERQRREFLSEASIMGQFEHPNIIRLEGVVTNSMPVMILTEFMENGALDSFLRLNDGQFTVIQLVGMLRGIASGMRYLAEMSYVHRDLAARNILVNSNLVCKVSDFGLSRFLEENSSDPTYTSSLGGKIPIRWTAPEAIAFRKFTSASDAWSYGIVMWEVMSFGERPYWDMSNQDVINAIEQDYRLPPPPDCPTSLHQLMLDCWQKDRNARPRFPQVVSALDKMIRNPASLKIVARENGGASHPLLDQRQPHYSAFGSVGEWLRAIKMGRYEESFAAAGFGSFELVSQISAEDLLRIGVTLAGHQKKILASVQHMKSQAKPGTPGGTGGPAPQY
The note with it: at 1 µM.

Assay [16] concerns the target T6, Ephrin type-B receptor 4 (Homo sapiens). Particulars: at 10 µM.
Assay [17] has as its target Receptor tyrosine-protein kinase erbB-4 (Homo sapiens) (UniProt Q15303). The note with it: at 1 µM.
The target is the same in assay [18]. Particulars: at 10 µM.
Assay [19] has as its target Focal adhesion kinase 1 (Homo sapiens) (UniProt Q05397). The note with it: at 1 µM.

Sequence of Receptor tyrosine-protein kinase erbB-4 (Homo sapiens) (Q15303 whole entry): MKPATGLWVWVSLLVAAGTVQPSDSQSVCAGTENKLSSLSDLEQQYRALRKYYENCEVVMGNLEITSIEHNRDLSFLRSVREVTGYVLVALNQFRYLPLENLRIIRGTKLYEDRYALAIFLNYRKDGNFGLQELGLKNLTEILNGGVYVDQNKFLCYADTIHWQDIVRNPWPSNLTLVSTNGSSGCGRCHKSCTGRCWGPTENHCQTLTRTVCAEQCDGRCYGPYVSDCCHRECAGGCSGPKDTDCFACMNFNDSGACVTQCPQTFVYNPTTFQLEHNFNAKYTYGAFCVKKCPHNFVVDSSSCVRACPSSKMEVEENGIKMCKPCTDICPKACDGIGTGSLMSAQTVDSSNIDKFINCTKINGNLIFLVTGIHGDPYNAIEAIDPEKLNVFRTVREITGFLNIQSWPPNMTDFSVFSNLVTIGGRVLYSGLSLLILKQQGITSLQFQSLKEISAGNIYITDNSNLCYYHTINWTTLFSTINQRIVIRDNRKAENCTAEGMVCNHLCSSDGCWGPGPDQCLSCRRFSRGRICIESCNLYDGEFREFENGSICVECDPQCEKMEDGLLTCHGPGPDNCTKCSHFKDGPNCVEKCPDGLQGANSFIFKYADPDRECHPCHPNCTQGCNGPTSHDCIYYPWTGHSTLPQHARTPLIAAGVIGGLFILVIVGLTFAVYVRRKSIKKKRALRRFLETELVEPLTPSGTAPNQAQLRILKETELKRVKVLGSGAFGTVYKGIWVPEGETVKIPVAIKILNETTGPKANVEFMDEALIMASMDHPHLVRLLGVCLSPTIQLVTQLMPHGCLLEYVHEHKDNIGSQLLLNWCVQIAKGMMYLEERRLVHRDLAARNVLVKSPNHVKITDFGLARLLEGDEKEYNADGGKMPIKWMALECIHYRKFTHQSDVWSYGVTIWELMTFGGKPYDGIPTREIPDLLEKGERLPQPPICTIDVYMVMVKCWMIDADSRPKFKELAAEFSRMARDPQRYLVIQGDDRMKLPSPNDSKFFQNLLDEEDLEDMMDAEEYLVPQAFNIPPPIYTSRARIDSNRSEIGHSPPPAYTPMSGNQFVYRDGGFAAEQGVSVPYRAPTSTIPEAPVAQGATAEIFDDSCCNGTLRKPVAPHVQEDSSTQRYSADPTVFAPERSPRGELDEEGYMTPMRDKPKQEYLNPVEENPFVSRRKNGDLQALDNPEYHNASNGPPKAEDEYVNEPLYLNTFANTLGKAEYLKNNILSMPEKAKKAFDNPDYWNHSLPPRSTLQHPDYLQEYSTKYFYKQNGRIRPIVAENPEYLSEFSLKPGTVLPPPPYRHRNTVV

Regarding `Oc1c2ccccc2c2c3c(cccc13)N=N2`, the residual activity (in general, the signal under treatment as a percentage of the control signal) came out at 48% in assay [1]; 105% in assay [2]; 106% in assay [3]; 115% in [4]; 63% in assay [5]; 80% in [6]. Also, the residual activity came to 41% in assay [7]; 92% in assay [8]; 76% in assay [9]; 91% in assay [10]; 29% in assay [11]; 101% in [12]. Also, the residual activity was 95% in assay [13]; 81% in assay [14]; 89% in assay [15]; 55% in assay [16]; 104% in assay [17]; 97% in assay [18]. The residual activity in assay [19] amounted to 52%.

The values above are taken from ChEMBL document CHEMBL2218924, “A broad activity screen in support of a chemogenomic map for kinase signalling research and drug discovery” (Biochem J, 2013).
